# HCV inh: inhibitors of hepatitis C virus infection | 340,000 compounds, 3.4% hits | Huh7.5.1 HCVcc-Cre infection, luciferase reporter, 44 h | AID 651820 | Potency, µM (highest dose often 41.8 µM), without a hit: at the highest dose activity change, negative = inhibition, most hits filed as inhibitors; further: potency means the concentration at half of the fitted maximal effect
#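 Infectious HCV cell culture screen: compound-treated cells (1,000/well, pre-plated 4 h) are infected with HCVcc-Cre at roughly 0.5 moi and grown 44 h. Infection is quantified by luciferase signal after 15 min substrate incubation at room temperature.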
# FMDV antiviral: foot and mouth disease virus antiviral activity. FMDV antiviral cell-based qHTS. Potency, µM (series often up to 57.9 µM), for the others: top-dose activity change, negative = inhibition, actives largely listed as inhibitors. 410,000 compounds, 1.2% hits; calls by dose curve; tested in HEK293T cells; further: read-out not given here; potency means the concentration at half of the fitted maximal effect; nearly all actives have a fitted effect of over 45% in size
# Vaccinia Venus: vaccinia inhibition (Venus reporter); AID 720580; Vaccinia virus Venus reporter expression, fluorescence; 330,000 compounds, 0.46% hits; Potency, µM (doses to about 36.5 µM), for the others: at the top dose activity change, negative = inhibition, hits mostly inhibitors; calls by dose curve; tested in A549 cells; further: potency means the concentration at half of the fitted maximal effect; nearly all actives have a fitted effect of over 30% in size
# Giardia FBPA inh: inhibitors of Giardia lamblia fructose-1,6-bisphosphate aldolase; purified Giardia FBPA; A8B2U2; 290,000 compounds, 0.71% hits; Potency, µM (doses to about 59.6 µM), for inactives: at the top dose activity, negative = inhibition, actives largely listed as inhibitors; further: potency means the concentration at half of the fitted maximal effect; nearly all actives have a fitted effect of over 55% in size
# Target sequence (A8B2U2 whole entry, looked up): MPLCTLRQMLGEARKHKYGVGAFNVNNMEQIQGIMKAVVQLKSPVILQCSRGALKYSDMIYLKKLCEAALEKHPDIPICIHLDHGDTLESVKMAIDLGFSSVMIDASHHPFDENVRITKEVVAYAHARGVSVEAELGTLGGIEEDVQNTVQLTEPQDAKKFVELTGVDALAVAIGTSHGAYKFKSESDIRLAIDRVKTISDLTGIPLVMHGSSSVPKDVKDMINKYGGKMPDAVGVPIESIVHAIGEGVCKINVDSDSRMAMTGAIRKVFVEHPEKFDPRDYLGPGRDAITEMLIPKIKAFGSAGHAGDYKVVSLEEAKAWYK
#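 Giardia FBPA (40 nM reagent) was preincubated 10 min at RT with compound (up to 57.5 uM final), then substrate plus GAPDH/TPI/NAD/arsenate coupling system with diaphorase/resazurin was added; resorufin fluorescence (525/598 nm) was read after 20 min.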
# Vaccinia mCherry: vaccinia inhibition (mCherry reporter); Vaccinia virus mCherry reporter infection, fluorescence; AID 720579; Potency, µM (titrated, usually from 36.5 µM), inactives show at the top dose activity change, negative = inhibition, actives largely listed as inhibitors; 310,000 compounds, 0.63% hits; calls by dose curve; tested in A549 cells; further: potency means the concentration at half of the fitted maximal effect; nearly all actives have a fitted effect of over 35% in size
# HCMV antiviral: human cytomegalovirus inhibition; activity change, negative = inhibition, % at 57.5 µM; HFF cells, HCMV-luciferase reporter, 72 h; hits give low values; 410,000 compounds, 4.5% hits; in the data active means activity change below about -60%; inconclusive means no clear call, values can overlap the other calls; inactive means above about -39%
#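 Human foreskin fibroblasts infected with luciferase-reporter HCMV at MOI 1 PFU/cell, compounds at two doses. Luciferase measured 72 h post infection; normalized to buffer-only basal and Salinomycin (10uM) controls.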
# The depositor's hits bear a star; i = inactive; ? = inconclusive; nt = no result given; [ ] = remark or other dose. The list is not random: actives were taken first. Their share in the collection is about 7.5%. Unless noted, the call rests on the fitted dose curve; in most records, active means well fitted curve in the direction sought with a large enough effect; inconclusive means small, poorly fitted or top-dose-only effect, or another doubt; inactive means no such curve, though single readings can be large; an effect the other way counts as inactive or inconclusive. On the % scale 0 is the no-effect control and ±100 the full control effect.
SMILES,HCV inh,FMDV antiviral,Vaccinia Venus,Giardia FBPA inh,Vaccinia mCherry,HCMV antiviral
CCOC(=O)c1sc(NC(=O)CCSC)nc1C,-8.2%,29.6%,nt,5.7%,nt,-17.3
CCOC(=O)c1sc(NC(=O)CSC(=S)N2CCN(C)CC2)nc1C,12.6µM*,-14.3%,-27.7%,-8.7%,?,-19.9
COc1ccc(NC(=O)c2ccc(CN3CCc4ccccc4C3)cc2)cc1OC,12.6µM*,-28.7%,nt,-20.4%,nt,-64.1*
COCCCn1c(SCC(=O)N2CCOCC2)nnc1-c1ccco1,1.1%,1.7%,-9.8%,1.0%,-19.5%,-16.7
CC(N)=NCCCC[C@H](N)C(=O)O,nt,-19.2%,nt,-0.9%,nt,nt
CCOC(=O)N1CCc2c(sc(NC(=O)C3COc4ccccc4O3)c2C(N)=O)C1 (stereo not given),15.8µM*,39.8µM*,nt,nt,nt,-96.6*
CC(C)CCN1C(=O)c2ccccc2CC1(C)C(=O)NC1CCCCC1 (stereo not given),nt,12.2%,-6.1%,nt,-7.9%,-19.5
O=C(O)c1cc(O)c2c(c1)[C@H]([C@H]1c3cc(C(=O)O)cc(O)c3C(=O)c3c(O[C@@H]4O[C@H](CO)[C@@H](O)[C@H](O)[C@H]4O)cccc31)c1cccc(O[C@@H]3O[C@H](CO)[C@@H](O)[C@H](O)[C@H]3O)c1C2=O,nt,-24.2%,2.8%,nt,-9.7%,nt
Cc1nnc(Oc2ccc([N+](=O)[O-])cc2)c2ccccc12,-2.2%,43.1%,nt,-3.1%,nt,-96.4*
OCCC1CN(Cc2nc(-c3ccc(F)cc3)cs2)CCN1CCc1ccccc1 (stereo not given),?,-22.3%,nt,3.9%,nt,21.2
CCCCC(=O)N[C@H]1CC[C@@]23CCCN2C(=O)CCC[C@H]3[C@H]1Cc1ccccc1,nt,nt,nt,nt,nt,-3.9
CCc1nc(N2CCN(C(=O)c3ccco3)CC2)c2c3c(sc2n1)CCCC3,?,?,-25.2%,3.8%,-25.9%,-23.8
CCOc1cc(C2C3=C(CC(C)(C)CC3=O)N(C)C3=C2C(=O)CC(C)(C)C3)ccc1O,13.2%,-10.7%,nt,-4.8%,nt,-24.4
Cc1ccc(-n2c(C)c([N+](=O)[O-])c3ccc(O)cc32)cc1,nt,nt,nt,-17.9%,nt,?
Cc1cc(/C=C2\SC(=S)N(Cc3ccco3)C2=O)c(C)n1-c1cccnc1,?,10.0%,14.4%,-14.7%,-0.1%,4.2
COc1cnc(-c2ccccn2)nc1Sc1ccccc1,6.31µM*,0.0%,-26.6%,-15.6%,?,-99.5*
O=S(=O)(Nc1cccc(-c2nc3cccnc3s2)c1)c1ccc2c(c1)OCCO2,?,42.6%,-20.5%,13.2%,-4.1%,-63.6*
O=C(Nc1cccc(Cl)c1)Nc1nnc(CSCCOc2ccc(Cl)cc2)s1,2.51µM*,?,?,-1.7%,-16.3%,-72.0*
Cc1ccccc1C(=O)NNC(=O)c1cc(S(=O)(=O)N2CCOCC2)ccc1C,6.2%,-17.2%,nt,nt,nt,-24.5
COc1ccccc1C/C(N)=N/OC(=O)c1cccc([N+](=O)[O-])c1C,10µM*,-13.9%,-18.0%,1.4%,-25.2%,29.8
COc1ccc(-c2csc(N(CCCN(C)C)C(=O)c3ccccc3Cl)n2)cc1,?,20.2%,?,nt,11.2µM*,-37.1
Cc1ccccc1CN1Cc2cnnn2-c2ccccc2C1C#N (stereo not given),?,12.6µM*,1.5%,nt,-20.5%,-98.5*
NC1=NC[C@@H](Cc2ccc(O)cc2)N1CCc1cc(C(F)(F)F)cc(C(F)(F)F)c1,25.5%,-0.8%,-19.8%,7.0%,-0.5%,63.9
CC1=CC(C)(C)N(S(=O)(=O)c2ccc(C)cc2)c2cc(C)ccc21,?,nt,?,12.4%,?,-84.7*
COc1ccc(CCC(=O)NCc2ccc3c(c2)CCN3C(=O)c2cccc(C)c2)cc1,nt,?,?,nt,-19.9%,-72.4*
SMILES,HCV inh,FMDV antiviral,Vaccinia Venus,Giardia FBPA inh,Vaccinia mCherry,HCMV antiviral
COC(=O)c1cc(CNC(=O)c2cccc(C)c2)cc(NC(=O)c2ccncc2)c1,nt,-5.8%,2.4%,nt,-8.2%,nt
CCOc1ccc(C(=O)NCc2nc3cccnc3n2Cc2cccc(OC)c2)cc1,nt,-13.9%,-7.6%,nt,-7.2%,-2.5
O=C(c1cc2nc(-c3cccs3)cc(C(F)(F)F)n2n1)N1CCCc2ccccc21,10µM*,0.0%,-0.1%,-6.7%,-11.3%,?
Cc1ccc(Oc2nnc(-c3ccccc3)c3ccccc23)cc1,35.5µM*,3.4%,?,4.7%,-18.3%,-37.3
CSc1ccc(/C=N/Nc2cccc(C(=O)O)c2)cc1,31.9%,2.24µM*,-13.3%,-0.5%,-7.8%,nt
CCOc1ccccc1NC(=O)CSC1=Nc2ccccc2C2=NC(CC(=O)NCc3ccc4c(c3)OCO4)C(=O)N12 (stereo not given),nt,-18.2%,-3.7%,nt,-12.9%,18.2
CCN(CC)S(=O)(=O)c1ccc(Cl)c(NC(=S)NC(=O)C2CCCC2)c1,3.98µM*,20µM*,nt,nt,nt,?
CCOC(=O)c1c(CSc2nc(C)cc(C)c2C#N)n(C)c2cc(Br)c(OC(C)=O)cc12,?,?,-0.9%,3.6%,-8.6%,-94.2*
Cc1ccsc1/C=N/Nc1ncc(Cl)cc1Cl,12.6µM*,-38.3%,?,-11.8%,nt,?
COc1ccc(C2=Nc3ccccc3NC(=O)C2N(C(=O)c2cnc(C)cn2)c2ccc(N3CCOCC3)cc2)cc1 (stereo not given),nt,17.0%,-10.7%,nt,27.8%,22.7
COc1cc(OC)c(C(=O)OCC(=O)Nc2nnc(-c3ccccc3)o2)cc1OC,4.8%,-12.5%,nt,nt,nt,13.9
C(=C\c1ccccc1)/CN1CCN(C(c2cc3ccccc3o2)c2nnnn2C2CCCCC2)CC1 (stereo not given),nt,8.5%,-8.7%,nt,-8.7%,21.6
CCN1CCN(C(c2cccc(OC)c2OC)c2nnnn2Cc2ccco2)CC1 (stereo not given),-8.9%,-8.1%,-1.7%,-3.4%,-5.2%,-82.6*
O=C(CCSc1ccccc1)Nc1nnc(-c2ccccc2)o1,-6.1%,-14.6%,-15.7%,24.1%,i,0.7
CCN(CC)S(=O)(=O)c1ccc2oc(SCC(=O)NC3CC3)nc2c1,11.1%,-14.4%,?,nt,17.8µM*,33.9
Cc1ccc(C(=O)CSc2ncnc3ccccc23)o1,3.6%,8.4%,?,-7.1%,?,-60.2*
O=C(O)CC(c1cccc(Cl)c1)n1cccc1 (stereo not given),11.2µM*,10.9%,-5.8%,4.8%,i,-11.9
COc1ccccc1NC(=S)N1CCC(c2nc3cc(C)c(C)cc3[nH]2)CC1,8.9%,nt,-20.9%,1.0%,-2.0%,4.0
Cc1ccc2[nH]c3c(c2c1)CCC3=O,?,nt,-9.8%,3.4%,i,57.4
Cc1cc(Br)ccc1OCCCCNCCO,10µM*,-7.9%,nt,-27.0%,nt,-13.5
Cc1ccc2ccc(C(Nc3ccccc3)c3ccccc3)c(O)c2n1 (stereo not given),nt,-10.3%,?,nt,?,-22.3
CC(/C=N/N1CCN(Cc2ccccc2)CC1)=C\c1ccccc1,-11.5%,-4.9%,-2.3%,1.1%,-19.4%,-103.8*
O=C(NC(=O)c1c(Cl)cccc1Cl)Nc1ccc(Oc2cccnc2)nc1,-0.1%,-9.6%,-18.3%,-4.8%,-29.3%,-25.2
O=C(Nc1ccncc1)C1CC(=O)N(Cc2ccccc2)C1 (stereo not given),20.7%,-4.0%,2.0%,nt,-10.8%,-24.0

# From PubChem
